Assay [1] in a line: APR_HepG2_P-H2AX_72hr: Apredica 72-hour HepG2 Assay for H2AX Phosphorylation (AID 2282916).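 Also: phospho-histone H2A.x immunostain intensity per cell marking DNA damage.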 The note with it: imaging, actives raise or lower the signal. A digest of the protocol: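 Readout: phospho-H2A.x immunofluorescence (FITC secondary) plus Hoechst nuclear stain, high-content imaging at 20x, six fields/well. HepG2, 72 hr compound exposure, 0.39–200 uM, final DMSO 0.5% v/v. Gain or loss fitted relative to DMSO baseline.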

A short description of assay [2]: APR_HepG2_MitoMembPot_72hr: Apredica 72-hour HepG2 Assay for Mitochondrial Membrane Potential (AID 2282917). The note with it: imaging, actives raise or lower the signal. A digest of the protocol:
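Membrane potential read by MitoTracker Red CMXRos (250 nM, 30 min, pre-fixation) fluorescence imaging of HepG2 after 72 hr exposure. Ten concentrations, 0.39–200 uM, duplicate wells, 0.5% DMSO; fitted in both directions against DMSO baseline.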

Assay [3] can be described thus: APR_HepG2_MitoticArrest_72hr: Apredica 72-hour HepG2 Assay for Mitotic Arrest (AID 2282918). Particulars: high-content imaging, actives raise or lower the signal. The method, boiled down:
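High-content imaging of fixed human HepG2 cells after 72 h compound exposure (0.39–200 uM, duplicates, 0.5% DMSO); mitotic arrest scored from phospho-histone H3 and nuclear Hoechst staining relative to DMSO.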

A short description of assay [4]: APR_HepG2_MicrotubuleCSK_72hr: Apredica 72-hour HepG2 Assay for Microtubule CSK Stabilty (AID 2282919). Particulars: HepG2 microtubule cytoskeleton, high-content imaging, actives raise or lower the signal. A digest of the protocol:
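High-content imaging of alpha-tubulin staining in fixed HepG2 cells after 72 hr treatment with ten concentrations from 0.39 to 200 uM (0.5% DMSO). Fitting was bidirectional against DMSO; taxol served as positive control.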

Assay [5] can be described thus: APR_HepG2_P-H2AX_24hr: Apredica 24-hour HepG2 Assay for H2AX Phosphorylation (AID 2282920). Particulars: high-content imaging, actives raise or lower the signal. A digest of the protocol:
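High-content imaging of phospho-histone H2A.x immunofluorescence, nuclei counterstained with Hoechst 33342, in fixed HepG2 cells. Compounds ran 0.39–200 uM in duplicate for 24 h, final DMSO 0.5%. Signal change fitted both directions against DMSO.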

Assay [6] is described as follows: APR_HepG2_StressKinase_72hr: Apredica 72-hour HepG2 Assay for Stress Kinase (AID 2282921). The note with it: HepG2 stress kinase (phospho-c-Jun) imaging, actives raise or lower the signal. A digest of the protocol: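 Phospho-c-Jun immunofluorescence measured by high-content imaging at 20x, six fields per well; bidirectional curve fitting against DMSO as baseline. Dosing: 0.39–200 uM, 72 h, 0.5% DMSO final.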

Assay [7] in a line: APR_HepG2_StressKinase_24hr: Apredica 24-hour HepG2 Assay for Stress Kinase (AID 2282922). Particulars: HepG2 stress kinase (phospho-c-Jun) imaging, actives raise or lower the signal. The method, boiled down: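 High-content imaging of phospho-c-Jun immunofluorescence in fixed, permeabilized HepG2 cells after 24 h dosing. Ten concentrations, 0.39 to 200 uM, run in duplicate at 0.5% v/v DMSO; gain or loss of signal versus DMSO.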

Assay [8] can be described thus: APR_HepG2_p53Act_72hr: Apredica 72-hour HepG2 Assay for p53 Activation (AID 2282923).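 Also: average cellular p53 protein immunofluorescence intensity in HepG2 cells.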 Particulars: high-content imaging, actives raise or lower the signal. A digest of the protocol:
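Readout: p53 immunofluorescence quantified by automated high-content imaging at 20x, six fields per well, nuclei located via Hoechst. Dosing ran 72 hr over ten concentrations from 0.39 to 200 uM; bidirectional curve fitting against DMSO baseline.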

The nature of assay [9]: APR_HepG2_MitoMass_72hr: Apredica 72-hour HepG2 Assay for Mitochondrial Mass (AID 2282924).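 Also: MitoTracker Red CMXRos stain intensity per cell imaged as mitochondrial mass.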 Particulars: high-content imaging, actives raise or lower the signal. A digest of the protocol: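 Readout is imaged MitoTracker Red (250 nM, 30 min, pre-fixation) signal, fitted bidirectionally against DMSO baseline. Human HepG2 liver cells received compound 0.39–200 uM in duplicate for 72 hr, final DMSO 0.5%.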

A short description of assay [10]: APR_HepG2_NuclearSize_72hr: Apredica 72-hour HepG2 Assay for Nuclear Size (AID 2282925). Particulars: high-content imaging, actives raise or lower the signal. The method, boiled down:
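Nuclear size was read by high-content imaging of Hoechst 33342 stain after formaldehyde fixation. Compounds ran 72 h on HepG2 at 0.39 to 200 uM, with final DMSO 0.5% v/v. Curves fitted both directions relative to DMSO control.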

In general, AC50 refers to the midpoint of the concentration-response curve, whichever way the signal moves.

Calls of active or inactive are those of the source. The calls were made as follows: active = hit-call score of the fitted dose curve at least 0.9, where 1 is the maximum; inactive = score below 0.9.

With `CCCCC(CC)COP(=O)(OCC(CC)CCCC)OCC(CC)CCCC` (stereo not drawn), the AC50 in assay [1] was 46.1 µM (active); in assay [3], 31.5 µM (active); in [4], 51.5 µM (active); in [5], 68 µM (active); in [8], 42.5 µM (active). For the same compound, the result in [2], in assay [6], in assay [7], in assay [9] and in assay [10] was inactive.

Consider `O=[Si]=O`, for which the compound was classed as inactive in assay [1], in assay [2], in assay [3], in [4], in [5] and in assay [6]. Moreover, the call in [7], in assay [8], in assay [9] and in assay [10] was inactive.

For the compound `CCCCC(CC)CO` (stereo not drawn), the compound was classed as inactive in assay [1], in assay [2], in assay [3], in assay [4], in assay [5] and in assay [6]. For the same compound, the outcome in [7], in assay [8], in [9] and in assay [10] was inactive.

Consider `NCCOCCOCCN`, for which the AC50 in assay [1] was 6.09 µM (active); in assay [3], 15.8 µM (active); in [4] it was 96.6 µM (active); in assay [5], 76.5 µM (active); in assay [7] it was 100 µM (active); in assay [8], 7.09 µM (active). Also, the AC50 in [9] is 84.5 µM (active); in assay [10] it was 3.84 µM (active). The compound was classed as inactive in [2] and in assay [6].

As to `CC1(C)C(=O)NC(=O)N1CO`, the compound was called inactive in assay [1], in assay [2], in assay [3], in [4], in [5] and in [6]. For the same compound, the outcome in [7], in assay [8] and in assay [10] was inactive. In addition, the AC50 in assay [9] was 100 µM (active).

On to `CCCCCCC(CCCCCCCCCCC(=O)OCC(COC(C)=O)OC(C)=O)OC(C)=O` (stereo not drawn), for which the compound was called inactive in [1], in assay [2], in assay [4], in [5], in assay [6] and in [7]. The outcome in assay [8], in assay [9] and in assay [10] was inactive. For the same compound, the AC50 in assay [3] is 39.8 µM (active).

As for `O=C1O[C@H]([C@H](O)CO)C(O)=C1O`, the compound was classed as inactive in assay [1], in assay [2], in assay [3], in [4], in assay [5] and in assay [6]. For the same compound, the outcome in assay [7], in assay [8], in assay [9] and in assay [10] was inactive.

For the compound `CC(C)(O)c1ccc(CNC(=O)c2cccnc2Oc2ccc(F)cc2)cc1`, the compound was called inactive in assay [1], in assay [2], in assay [3], in assay [4], in assay [5] and in assay [6]. Also, the compound was classed as inactive in [7], in assay [8], in assay [9] and in assay [10].

For `CCCC[C@H]1CN(CC2CCOCC2)C(=O)OC12CCN(C1(C)CCN(C(=O)c3c(C)ncnc3C)CC1)CC2`, the compound was called inactive in assay [1], in [2], in [3], in [4], in assay [5] and in assay [6]. For the same compound, the result in [7], in assay [8], in assay [9] and in assay [10] was inactive.

On to `O=C(O)c1cccnc1`, for which the compound was classed as inactive in [1], in [2], in assay [4], in [5], in assay [6] and in assay [7]. Also, the outcome in assay [9] and in [10] was inactive. Besides, the AC50 in assay [3] was 116 µM (active).

Take `C#CC(O)C(CC)CCCC` (stereo not drawn): the outcome in [1], in assay [2], in assay [3], in [4], in assay [5] and in assay [6] was inactive. Moreover, the compound was called inactive in assay [7], in assay [9] and in assay [10].

As to `CC(C)c1cccc(C(C)C)c1NC(=O)NS(=O)(=O)c1cc(C(C)(C)O)co1`, the call in assay [1], in assay [2], in [3], in assay [4], in assay [5] and in assay [7] was inactive. Moreover, the result in assay [8], in assay [9] and in assay [10] was inactive.

Turning to `CCCCCCCCCCCCCCOS(=O)(=O)O`, the AC50 in [1] was 110 µM (active); in assay [2], 110 µM (active); in assay [3] it was 98.5 µM (active); in assay [5], 114 µM (active); in assay [8], 111 µM (active); in [9], 121 µM (active). Besides, the outcome in assay [4], in [7] and in assay [10] was inactive.

Take `c1ccc2occc2c1`: the result in assay [1], in assay [2], in [3], in assay [4], in assay [5] and in assay [7] was inactive. For the same compound, the compound was classed as inactive in [8] and in assay [10]. The AC50 in assay [9] is 100 µM (active).

With `O=NO`, the result in [1], in [2], in assay [3], in assay [4], in assay [5] and in assay [6] was inactive. Besides, the outcome in [7], in assay [9] and in assay [10] was inactive.

Take `CC(C)(C)c1ccccc1`: the call in [1], in [2], in [3], in [4], in [5] and in [7] was inactive. Further, the call in [8], in assay [9] and in assay [10] was inactive.

On to `CCN(CC)CCOc1ccc(C(=C(Cl)c2ccccc2)c2ccccc2)cc1`, for which the AC50 in [1] was 5.35 µM (active); in assay [3], 11.4 µM (active); in assay [4], 61.2 µM (active); in assay [5] it was 10.5 µM (active); in [9], 77.9 µM (active). Moreover, the call in assay [2], in assay [6], in assay [7] and in assay [10] was inactive.

Turning to `Oc1ccc(O)cc1`, the compound was called inactive in assay [1], in assay [2], in [3], in [4], in assay [5] and in assay [6]. In assay [7], the compound was classed as inactive. Moreover, the AC50 in [8] was 91.9 µM (active); in assay [9], 46.3 µM (active); in assay [10], 67.8 µM (active).

As to `O=C1NC(=O)C(c2ccccc2)(c2ccccc2)N1`, the compound was called inactive in [1], in [2], in [3], in assay [4], in assay [5] and in [6]. Besides, the call in assay [7], in assay [9] and in assay [10] was inactive.

Turning to `C=CCc1ccc(OC)c(OC)c1`, the compound was called inactive in assay [1], in assay [2], in [3], in [4], in assay [5] and in [7]. Moreover, the compound was called inactive in [8], in assay [9] and in assay [10].

As to `Nc1nc(Cl)nc2c1ncn2[C@H]1C[C@H](O)[C@@H](CO)O1`, the AC50 in assay [1] was 0.0288 µM (active); in assay [3], 0.089 µM (active); in assay [5], 0.551 µM (active); in assay [8], 0.038 µM (active). The compound was called inactive in [2], in [4], in [7], in [9] and in assay [10].

Turning to `Nc1nc(=S)c2[nH]cnc2[nH]1`, the AC50 in [1] was 30.5 µM (active); in assay [3], 21 µM (active). Moreover, the compound was classed as inactive in assay [2], in assay [4], in [5], in assay [6], in [7] and in assay [9]. Besides, in [10], the compound was classed as inactive.

Source of the values: PubChem BioAssay (EPA / NIEHS).
